Unmarked numbers belong to inactive results. Results filed as inconclusive are left out. Active and inactive are the calls of the source. Unless noted, calls come from the whole dose curve; as a rule, active = well fitted curve in the direction sought with a large enough effect in the repeat runs; inconclusive = weak or mixed curves; inactive = no such curve, though single readings can be large; an effect the other way counts as inactive or inconclusive.

The nature of assay [1]: qHTS assay for small molecules that induce genotoxicity in human embryonic kidney cells expressing luciferase-tagged ATAD5 (AID 651632). Note: nearly all actives have a fitted effect of over 15% in size. Note: potency is the fitted concentration of half-maximal effect. In short, it runs like this: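 Quantitative HTS in HEK293T expressing luciferase-tagged ATAD5, whose levels rise upon DNA damage. Exposure ran 16 hr at 37C and 5% CO2, with luminescence read 30 min after Amplite addition at room temperature.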
Background: Quantitative high-throughput screening tests each substance at several concentrations.

Assay [2] can be described thus: qHTS assay for small molecule agonists of the p53 signaling pathway - cell viability (AID 651633; calls by dose curve; note: nearly all actives have a fitted effect of over 30% in size; note: potency is the fitted concentration of half-maximal effect). In short, it runs like this:
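p53RE-bla cells, seeded at 4,000 per well and rested 5 h at 37 C/5% CO2, received compounds in DMSO for 16 h at 37 C. CellTiter-Glo was then added, and luminescence was read after 30 min at room temperature to gauge cytotoxicity.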

Assay [3] is described as follows: qHTS assay for small molecule disruptors of the mitochondrial membrane potential - cell viability (AID 720634; calls by dose curve;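 note: human HepG2 liver cancer cells; series mostly up to about 83 µM; nearly all actives have a fitted effect of over 20% in size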). In short, it runs like this: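 ATP-based luminescent viability readout (CellTiter-Glo, 30 min, room temperature) in HepG2 cells multiplexed with the m-MPI membrane potential dye; compound exposure lasted 1 hr at 37 C.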
The nature of assay [4]: qHTS assay to test for compound auto fluorescence at 590 nm (red) in HepG2 cells (AID 720674). Put shortly: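 Compound auto-fluorescence is scored relative to Rose Bengal sodium, measured at 540/590 nm in live HepG2 cultures after 1 hr compound contact (37 C, 5% CO2).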
A short description of assay [5]: qHTS assay to test for compound auto fluorescence at 460 nm (blue) in HEK293 cells (AID 720678). In short, it runs like this:
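Blue-channel (Ex/Em 405/460 nm) intensity measured in HEK293 cultures after overnight compound exposure at 37C; signal expressed relative to triamterene. Cells plated 2,000 per well in 10% dialyzed FBS medium and allowed 4-5 hr to attach.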

Assay [6] can be described thus: qHTS assay to test for compound auto fluorescence at 535 nm (green) in HEK293 cells (AID 720680).
A short description of assay [7]: qHTS assay to test for compound auto fluorescence at 460 nm (blue) in HEK293 cell free culture (AID 720681). In short, it runs like this: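 Test compounds were pinned into cell-free culture medium (DMEM with 10% FBS) and fluorescence was read directly at Ex/Em 405/460 nm. Signals were expressed as fluorescence equivalents of triamterene, with DMSO vehicle as control.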

Assay [8] is described as follows: qHTS assay to test for compound auto fluorescence at 535 nm (green) in HEK293 cell free culture (AID 720682). In short, it runs like this:
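Steps: dispense DMEM/10% FBS into empty wells; pin in compound or DMSO; measure fluorescence at 485/535 nm. Values are fluorescein equivalents.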

Assay [9] is described as follows: qHTS assay to test for compound auto fluorescence at 590 nm (red) in HEK293 cell free culture (AID 720683). Put shortly:
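Tox21 10K library compounds were pinned into cell-free DMEM with 10% FBS and fluorescence was read at excitation 540 nm. Activity is expressed as Rose Bengal sodium equivalency.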

The nature of assay [10]: qHTS assay to test for compound auto fluorescence at 590 nm (red) in HepG2 cell free culture (AID 720684). Put shortly:
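Ex 540 / Em 590 nm read of compound in cell-free MEM (10% FBS). Rose Bengal sodium reference.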

A short description of assay [11]: qHTS assay to test for compound auto fluorescence at 460 nm (blue) in HepG2 cell free culture (AID 720685). In short, it runs like this:
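Cell-free plates of MEM plus 10% FBS received 23 nL compound or DMSO vehicle; blue-channel (405/460 nm) intensity scored against triamterene as reference fluorophore.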

The nature of assay [12]: qHTS assay to test for compound auto fluorescence at 460 nm (blue) in HepG2 cells (AID 720687). In short, it runs like this:
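Cells (2,000/well in MEM with 10% FBS) attached overnight at 37 C, then were exposed to compound or DMSO for 1 hr at 37 C, 5% CO2. Fluorescence read at Ex/Em 405/460 nm, expressed as triamterene-equivalent signal.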

Assay [13] has as its target Glucocorticoid receptor (Homo sapiens) (UniProt P04150). As to the kind of experiment: qHTS assay to identify small molecule agonists of the glucocorticoid receptor (GR) signaling pathway (AID 720691; active = well fitted activation curve with a large enough effect in the signal ratio in the repeat runs, not every such curve was filed as active; the % refers to the signal ratio). Put shortly: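 Cells: GR-bla HeLa, endogenous GR with stably integrated GRE-beta-lactamase reporter. Treatment 18 h, 37 C, compounds delivered in DMSO. Detection via LiveBLAzer B/G FRET substrate, 2 h RT, fluorescence intensity.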

The target is the same in assay [14]. As to the kind of experiment: qHTS assay to identify small molecule antagonists of the glucocorticoid receptor (GR) signaling pathway (AID 720692; active = well fitted inhibition curve with a large enough effect in the signal ratio in the repeat runs, not every such curve was filed as active; the % refers to the signal ratio; note: potency is the fitted concentration of half-maximal effect). In short, it runs like this: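 Quantitative HTS in antagonist format: HeLa cells expressing endogenous GR and a stably integrated GRE-bla reporter, stimulated with 5 nM dexamethasone (final) alongside test compounds for 18 h.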

Assay [15] can be described thus: qHTS assay for small molecule disruptors of the mitochondrial membrane potential (AID 720635). Note: potency is the fitted concentration of half-maximal effect. In short, it runs like this: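 HepG2 cells (2,000/well) attached overnight at 37C, then took compound for 1 hr at 37C, 5% CO2. Mito-MPS dye was added for 30 min; fluorescence was read at 490/535 nm (monomers) and 540/590 nm (aggregates).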
Assay [16] in a line: qHTS assay to test for compound auto fluorescence at 535 nm (green) in HepG2 cells (AID 720675).
The nature of assay [17]: qHTS assay to test for compound auto fluorescence at 535 nm (green) in HepG2 cell free culture (AID 720686).
Assay [18] in a line: qHTS assay for small molecules that induce genotoxicity in human embryonic kidney cells expressing luciferase-tagged ATAD5 - cell viability (AID 651634; calls by dose curve; note: nearly all actives have a fitted effect of over 25% in size). Put shortly:
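After 15.5 hr incubation with compound at 37C, 5% CO2, HEK293T ATAD5-luciferase cells received CellTiter-Fluor reagent; fluorescence intensity was quantified following 30 min at 37C.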

A short description of assay [19]: qHTS assay to test for compound auto fluorescence at 590 nm (red) in HEK293 cells (AID 720679). In short, it runs like this:
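Red-channel autofluorescence (Ex/Em 540/590 nm; Rose Bengal sodium reference) was measured after overnight 37C, 5% CO2 exposure of attached HEK293 cells, 2,000 per well in medium with 10% dialyzed FBS.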

Sequence of Glucocorticoid receptor (Homo sapiens) (P04150 whole entry, looked up): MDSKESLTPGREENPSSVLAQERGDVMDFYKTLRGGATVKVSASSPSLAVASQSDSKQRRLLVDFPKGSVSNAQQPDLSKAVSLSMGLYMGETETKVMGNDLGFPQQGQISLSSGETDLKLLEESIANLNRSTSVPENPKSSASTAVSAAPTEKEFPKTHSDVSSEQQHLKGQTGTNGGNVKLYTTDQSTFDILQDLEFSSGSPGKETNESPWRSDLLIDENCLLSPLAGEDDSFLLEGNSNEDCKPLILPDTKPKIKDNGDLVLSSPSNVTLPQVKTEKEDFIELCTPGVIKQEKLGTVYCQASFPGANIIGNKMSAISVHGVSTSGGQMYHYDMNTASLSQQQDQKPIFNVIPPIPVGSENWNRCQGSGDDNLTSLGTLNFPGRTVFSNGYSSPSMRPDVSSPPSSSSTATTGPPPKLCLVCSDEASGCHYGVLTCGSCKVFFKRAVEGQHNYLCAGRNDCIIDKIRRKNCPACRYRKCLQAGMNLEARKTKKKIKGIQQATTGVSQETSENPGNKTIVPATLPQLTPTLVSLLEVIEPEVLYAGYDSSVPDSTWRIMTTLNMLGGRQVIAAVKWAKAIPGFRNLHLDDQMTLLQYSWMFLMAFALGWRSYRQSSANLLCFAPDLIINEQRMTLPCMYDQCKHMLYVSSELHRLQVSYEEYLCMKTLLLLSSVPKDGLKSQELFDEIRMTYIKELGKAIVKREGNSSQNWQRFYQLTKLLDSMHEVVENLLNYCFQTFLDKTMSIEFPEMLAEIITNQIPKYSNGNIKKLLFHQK

In the case of `CCOc1cccc(-n2cc(C(=O)N3CCN(c4cc(C(=O)O)c5ccccc5c4)CC3)nc2-c2ccc(C)cc2)c1`, the Potency entry in [1], in assay [3], in assay [5], in assay [7], in assay [11] and in assay [12] was “inactive” throughout. In [13], the Potency entry was “inactive”. The Potency was 20.7 µM (active) in assay [2] and 14.8 µM (active) in [14]. In addition, the outcome in assay [4], in assay [6], in assay [8], in assay [9] and in [10] was inactive.
As for `Nc1nc2ccc([N+](=O)[O-])cc2s1`, the Potency entry in assay [1], in assay [3], in [5], in [7], in assay [11] and in [12] was “inactive” each time. Besides, the Potency in [15] is 4.33 µM (active). Further, the call in assay [4], in assay [16], in assay [6], in [8], in assay [9] and in assay [10] was inactive. Besides, the call in [17] was inactive.
As for `O=C(/C=C/c1ccccc1)OCCc1ccccc1`, the Potency entry in assay [2], in assay [18], in assay [3], in assay [5], in assay [7] and in assay [11] was “inactive” throughout. Also, the Potency entry in assay [12] and in [13] was “inactive” each time. Besides, the molecule was called inactive in [16], in assay [19], in assay [6], in [8], in [9] and in assay [10]. Moreover, the call in [17] was inactive.
Turning to `C/C=C\C/C=C/CCCCCCCCOC(C)=O`, the Potency result in assay [1], in assay [3], in assay [15], in assay [5], in assay [7] and in [11] was “inactive” in each case. The Potency entry in [12] was “inactive”. For the same molecule, the result in [16], in assay [19], in assay [6], in assay [8], in assay [9] and in [10] was inactive. The call in assay [17] was inactive.
`C/C=C/C=C/C=O`: the Potency entry in [1], in [18], in assay [3], in [15], in assay [5] and in [7] was “inactive” each time. Besides, the Potency entry in assay [11], in assay [12] and in assay [13] was “inactive” throughout. The result in [4], in assay [16], in [19], in assay [6], in assay [8] and in assay [9] was inactive. Moreover, the outcome in assay [10] and in assay [17] was inactive.
For the molecule `C=C(C)C(=O)OCCOCCOC(=O)C(=C)C`, the Potency entry in assay [1], in assay [18], in assay [3], in [15], in assay [5] and in assay [7] was “inactive” in each case. Also, the Potency result in assay [11] and in assay [12] was “inactive” in each case. The molecule was called inactive in assay [16], in assay [19], in assay [6], in [8], in assay [9] and in assay [10]. In addition, the result in assay [17] was inactive.
As for `COc1cc(C(=O)NC2CCN(C)CC2)ccc1Nc1ncc2c(n1)N(C1CCCC1)CC(F)(F)C(=O)N2C`, the Potency in assay [1] is 1.58 µM (active); in assay [2] it was 44.5 µM (active); in assay [15], 44.5 µM (active). In addition, the call in [4], in assay [16], in [19], in [6], in [8] and in assay [9] was inactive. Further, the molecule was called inactive in assay [10] and in assay [17]. The Potency result in assay [5], in [7], in assay [11] and in assay [12] was “inactive” each time.
As for `O=C1Cc2ccccc2N1c1c(Cl)cccc1Cl`, the Potency entry in [1], in assay [18], in assay [5], in [7], in assay [11] and in assay [12] was “inactive” in each case. Besides, the outcome in assay [4], in assay [16], in assay [19], in [6], in assay [8] and in assay [9] was inactive. The call in assay [10] and in [17] was inactive.
`Cc1cc(O)ccc1O`: the Potency result in assay [18], in assay [3], in [15], in assay [5], in assay [7] and in assay [11] was “inactive” in each case. For the same molecule, in assay [12], the Potency entry was “inactive”. In addition, the molecule was classed as inactive in [4], in assay [16], in assay [19], in assay [6], in assay [8] and in [10]. Besides, the outcome in assay [17] was inactive.
`COC(=O)C1=C(C)NC(C)=C(C(=O)O[C@@H]2CCCN(Cc3ccccc3)C2)[C@@H]1c1cccc([N+](=O)[O-])c1`: the Potency entry in assay [1], in [2], in [5], in assay [7], in assay [11] and in assay [12] was “inactive” each time. The Potency is 13.3 µM (active) in [15] and 10.7 µM (active) in assay [14]. Besides, the molecule was classed as inactive in [4], in [16], in assay [19], in assay [6], in [8] and in assay [9]. In addition, the result in [10] was inactive.
With `O=C(CCCN1CC=C(n2c(=O)[nH]c3ccccc32)CC1)c1ccc(F)cc1`, the Potency entry in [1], in assay [18], in [3], in assay [15], in assay [5] and in assay [7] was “inactive” in each case. The Potency result in [11], in assay [12] and in assay [13] was “inactive” in each case. In addition, the result in assay [4], in assay [16], in assay [19], in assay [6], in [9] and in assay [10] was inactive. Moreover, the call in assay [17] was inactive.

Values taken from PubChem BioAssay (Tox21).
